PubChem BioAssay AID1117313 (National Center for Advancing Translational Sciences (NCATS), 2015)
Activity calls are given as the source filed them. The call rests on the fitted dose curve.

Details: Ebola virus entry reporter assay, ratio channel
In the case of `CC[C@H]1OC(=O)[C@H](C)[C@@H](O[C@H]2C[C@@](C)(OC)[C@@H](O)[C@H](C)O2)C(C)[C@@H](O[C@@H]2O[C@H](C)C[C@H](N(C)C)[C@@H]2O)[C@](C)(OC)C[C@@H](C)C(=O)[C@H](C)[C@@H](O)[C@]1(C)O` (some centres undefined), the AC50 is reported as 4850 nM (active).
For `CN1CCC[C@@H]1CCO[C@](C)(c1ccccc1)c1ccc(Cl)cc1`, the AC50 was 1530 nM (active).
For `CO[C@H]1C[C@@H]2CC[C@@H](C)[C@@](O)(O2)C(=O)C(=O)N2CCCC[C@@H]2C(=O)O[C@H]([C@@H](C)C[C@@H]2CC[C@H](O)[C@H](OC)C2)CC(=O)[C@H](C)C=C(C)[C@@H](O)[C@@H](OC)C(=O)[C@H](C)C[C@H](C)C=CC=CC=C1C`, the outcome was “inactive”.
In the case of `CCCCc1oc2ccc(NS(C)(=O)=O)cc2c1C(=O)c1ccc(OCCCN(CCCC)CCCC)cc1`, the AC50 is reported as 2430 nM (active).
For `CCCNCC(O)COc1ccccc1C(=O)CCc1ccccc1` (centres undefined), the AC50 was 8630 nM (active).
With `CN1CCN(CCCN2c3ccccc3Sc3ccc(C(F)(F)F)cc32)CC1` the AC50 was 2730 nM (active).
In the case of `COc1cccc2c1C(=O)c1c(O)c3c(c(O)c1C2=O)C[C@@](O)(C(C)=O)C[C@H]3O[C@H]1C[C@H](N)[C@H](O)[C@H](C)O1`, the AC50 is reported as 2730 nM (active).
For `C[C@]12CC[C@@H]3c4ccc(O)cc4C[C@@H](CCCCCCCCCS(=O)CCCC(F)(F)C(F)(F)F)[C@H]3[C@@H]1CC[C@@H]2O` (some centres undefined), the outcome was “inactive”.
In the case of `CN1[C@@H]2CC[C@H]1CC(OC(c1ccccc1)c1ccccc1)C2` (some centres undefined), the AC50 is reported as 3850 nM (active).
In the case of `CCN(CC)CCNC(=O)c1c(C)[nH]c(/C=C2\C(=O)Nc3ccc(F)cc32)c1C`, the AC50 is reported as 1530 nM (active).
For `CC[C@]1(O)C[C@@H]2CN(CCc3c([nH]c4ccccc34)[C@@](C(=O)OC)(c3cc4c(cc3OC)N(C)[C@H]3[C@@](O)(C(=O)OC)[C@H](OC(C)=O)[C@]5(CC)C=CCN6CC[C@]43[C@@H]65)C2)C1`, the AC50 was 122 nM (active).
For `CCC1=C[C@@H]2CN(C1)Cc1c([nH]c3ccccc13)[C@@](C(=O)OC)(c1cc3c(cc1OC)N(C)[C@H]1[C@@](O)(C(=O)OC)[C@H](OC(C)=O)[C@]4(CC)C=CCN5CC[C@]31[C@@H]54)C2`, the AC50 was 86.3 nM (active).
In the case of `Cc1nnc(C(C)C)n1C1C[C@H]2CC[C@@H](C1)N2CC[C@H](NC(=O)C1CCC(F)(F)CC1)c1ccccc1` (some centres undefined), the outcome is reported as “inactive”.
With `C[C@@H]1O[C@@H](O[C@H]2CC[C@@]3(C)[C@H](CC[C@@H]4[C@H]3C[C@@H](O)[C@]3(C)[C@@H](C5=CC(=O)OC5)CC[C@]43O)C2)C[C@H](O)[C@@H]1O[C@H]1C[C@H](O)[C@H](O[C@H]2C[C@H](O)[C@@H](O)[C@@H](C)O2)[C@H](C)O1` (stereo in doubt) the AC50 was 1400 nM (active).
In the case of `CC[C@H]1OC(=O)[C@H](C)[C@@H](O[C@H]2C[C@@](C)(OC)[C@@H](O)[C@H](C)O2)[C@H](C)[C@@H](O[C@@H]2O[C@H](C)C[C@H](N(C)C)[C@@H]2O)[C@](C)(O)C[C@@H](C)CN(C)[C@H](C)[C@@H](O)[C@]1(C)O`, the AC50 is reported as 3060 nM (active).
With `CN(C)CCCN1c2ccccc2CCc2ccc(Cl)cc21` the AC50 was 5440 nM (active).
In the case of `COC(=O)Nc1nc2ccc(C(=O)c3cccs3)cc2[nH]1`, the AC50 is reported as 544 nM (active).
For `CO[C@H]1C[C@@H]2CC[C@@H](C)[C@@](O)(O2)C(=O)C(=O)N2CCCC[C@@H]2C(=O)O[C@H]([C@H](C)C[C@@H]2CC[C@H](OCCO)[C@H](OC)C2)CC(=O)[C@H](C)C=C(C)[C@@H](O)[C@@H](OC)C(=O)[C@H](C)C[C@H](C)C=CC=CC=C1C`, the outcome was “inactive”.
In the case of `NCCCC(O)(P(=O)(O)O)P(=O)(O)O`, the outcome is reported as “inactive”.
With `CCCSc1ccc2nc(NC(=O)OC)[nH]c2c1` the AC50 was 4320 nM (active).
In the case of `COC(=O)Nc1nc2ccc(C(=O)c3ccccc3)cc2[nH]1`, the AC50 is reported as 3430 nM (active).
In the case of `COC1=CC(=O)C[C@@H](C)[C@]12Oc1c(Cl)c(OC)cc(OC)c1C2=O`, the outcome is reported as “inactive”.
In the case of `CC[C@]1(O)C[C@H]2CN(CCc3c([nH]c4ccccc34)[C@@](C(=O)OC)(c3cc4c(cc3OC)N(C=O)[C@H]3[C@@](O)(C(=O)OC)[C@H](OC(C)=O)[C@]5(CC)C=CCN6CC[C@]43[C@@H]65)C2)C1`, the AC50 is reported as 137 nM (active).
In the case of `CN(C)CCOc1ccc(/C(=C(/CCCl)c2ccccc2)c2ccccc2)cc1`, the AC50 is reported as 1090 nM (active).
